# This is part of a sample that, as a whole, favours compounds with a hit. Of some 83,000 tested, about 20% had one in any assay.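 Results are percent growth after 48 hours of single-concentration exposure. 100 means growth as in untreated cells, lower positive values show inhibition; negative values down to -100 show cell death.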 Activity calls are given as the source filed them. How the source made its calls: active means growth percent below 10; inactive means the rest.
# System: TK-10 renal
# Test: NCI-60 one-dose screen, 48 h (100 = growth as untreated, 0 = no growth, -100 = all killed)
# Conditions: 10 µM unless noted
row,Structure (SMILES),growth
1,COc1ccc(C(=O)c2cc(OC)c(OC)c(OC)c2)cc1/C=C/C(=O)c1ccc(OC)c(OC)c1,63.8% (inactive)
2,COc1c(NC[C@H]2OC(O)[C@H](O)[C@@H](O)[C@@H]2O)c(=O)c1=O (some centres undefined),97% (inactive)
3,Nc1c(C(=O)Nc2ccccc2)sc2nc3c(cc12)CN(Cc1ccccc1)CC3,53.9% (inactive)
4,CN=S(=O)(NC(=O)c1ccc(Cl)cc1Cl)c1ccc(Br)s1 (centres undefined),106% (inactive)
5,CC(C)C[C@H](NC(=O)[C@H](Cc1ccccc1)n1ccc(N2CCCCC2)cc1=O)B(O)O,16.9% (inactive)
6,Cc1cc(C)c(NC(=O)c2sc3nc4c(cc3c2N)CN(Cc2ccccc2)CC4)c(C)c1,67.6% (inactive)
7,COc1ccc(C(=O)c2cc(OC)c(OC)c(OC)c2)cc1/C=C/C(=O)c1ccc2c(c1)OCO2,44.6% (inactive)
8,Cc1ccc(Oc2nc3ccccc3cc2-c2nnc(Cn3c(COc4ccccc4)nc4ccccc43)o2)cc1,77.1% (inactive)
9,Nc1c(C(=O)Nc2ccccc2)sc2nc3c(cc12)CCCCC3,21.6% (inactive)
10,CC(C)C[C@H](NC(=O)Cn1ccc(NCc2ccccc2)cc1=O)B(O)O,-10.7% (active)
11,CC(C)(C)c1ccc(S(=O)(=O)Oc2ccc3c4c(c(=O)oc3c2)CCCCC4)cc1,87.1% (inactive)
12,O=C(Nc1ccc(OCc2nnc(-c3ccc(Cl)cc3)o2)c(F)c1)Nc1ccc(Cl)c(Cl)c1,77.5% (inactive)
13,COc1ccc(/C=C/C(=O)c2ccc(B(O)O)cc2)cc1O,104% (inactive)
14,CC(C)(C)OC(=O)N[C@@H](Cc1ccccc1)C(=O)N(Cc1ccccc1)C1(C(=O)NCc2ccccc2)CCN(Cc2ccccc2)CC1,62.3% (inactive)
15,COC(=O)c1cc(-c2cccs2)c(C#N)c(N)c1C#N,116% (inactive)
16,COc1cc(/C=C\c2cc(OC)c(OC)c(OC)c2)cc(N/C=C\C(=O)c2c[nH]c3ccccc23)c1OC,-43.4% (active)
17,COc1cc(C(=O)/C=C/c2cc(C(=O)c3cc(OC)c(OC)c(OC)c3)ccc2OC)ccc1N,13.1% (inactive)
18,CC(C)C[C@H](NC(=O)[C@@H](Cc1ccccc1)n1ccc(Nc2ccccc2)cc1=O)B(O)O,-0.144% (active)
19,O=c1oc2cc(OS(=O)(=O)c3ccccc3)c(Cl)cc2c2c1CCCCCC2,111% (inactive)
20,COc1ccc(C(=O)/C=C/c2cc(C(=O)c3cc(OC)c(OC)c(OC)c3)ccc2OC)cc1,107% (inactive)

# System: ACHN renal
# Test: as above
# Conditions: 10 µM unless noted
row,Structure (SMILES),growth
1,COc1ccc(C(=O)c2cc(OC)c(OC)c(OC)c2)cc1/C=C/C(=O)c1ccc(OC)c(OC)c1,20.4% (inactive)
2,COc1c(NC[C@H]2OC(O)[C@H](O)[C@@H](O)[C@@H]2O)c(=O)c1=O (some centres undefined),105% (inactive)
3,COc1cccc(/C=C/c2c(C(=O)O)cccc2[N+](=O)[O-])c1OC,100% (inactive)
4,COc1ccc(OC)c(C(=O)c2oc3ccc(Br)cc3c2N)c1,50.7% (inactive)
5,Nc1c(C(=O)Nc2ccccc2)sc2nc3c(cc12)CN(Cc1ccccc1)CC3,38.1% (inactive)
6,CN=S(=O)(NC(=O)c1ccc(Cl)cc1Cl)c1ccc(Br)s1 (centres undefined),102% (inactive)
7,CC(C)C[C@H](NC(=O)[C@H](Cc1ccccc1)n1ccc(N2CCCCC2)cc1=O)B(O)O,16.1% (inactive)
8,COc1ccc(-c2cn[nH]c2-c2cc(OC)c3c(c2)OCO3)cc1,39.5% (inactive)
9,COc1ccccc1CNCCCN1C(=O)c2ccc3c4c(ccc(c24)C1=O)C(=O)N(CCCNCCCCNCCCCN)C3=O,17.2% (inactive)
10,Nc1c(C(=O)c2ccc(F)cc2)sc2nc3c(cc12)CCCC3,96.6% (inactive)
11,COc1cccc(C2CC(=O)Nc3c2c(C)nn3-c2nc3ccccc3[nH]2)c1OC (centres undefined),56.5% (inactive)
12,COc1ccc(NC(=O)CSc2nc3ccc(Cl)cc3c(=O)n2-c2ccccc2C(F)(F)F)c(OC)c1OC,61.2% (inactive)
13,Cc1cc(C)c(NC(=O)c2sc3nc4c(cc3c2N)CN(Cc2ccccc2)CC4)c(C)c1,45.7% (inactive)
14,CC(C)[C@H](CO)Nc1nc(Nc2ccc(C(=O)NCCNS(=O)(=O)c3cccc4c(N(C)C)cccc34)c(Cl)c2)c2ncn(C(C)C)c2n1,43.4% (inactive)
15,COc1ccc(C(=O)c2cc(OC)c(OC)c(OC)c2)cc1/C=C/C(=O)c1ccc2c(c1)OCO2,-76.4% (active)
16,Cc1ccc(Oc2nc3ccccc3cc2-c2nnc(Cn3c(COc4ccccc4)nc4ccccc43)o2)cc1,49.9% (inactive)
17,Nc1c(C(=O)Nc2ccccc2)sc2nc3c(cc12)CCCCC3,30.3% (inactive)
18,CC(C)C[C@H](NC(=O)Cn1ccc(NCc2ccccc2)cc1=O)B(O)O,9.74% (active)
19,CC(C)(C)c1ccc(S(=O)(=O)Oc2ccc3c4c(c(=O)oc3c2)CCCCC4)cc1,30.3% (inactive)
20,COc1cc(-c2nc(-c3nc4ccccc4[nH]3)cc3c2[nH]c2ccccc23)cc(OC)c1OC,51.4% (inactive)

row,Structure (SMILES),growth
1,O=C(Nc1ccc(OCc2nnc(-c3ccc(Cl)cc3)o2)c(F)c1)Nc1ccc(Cl)c(Cl)c1,3.37% (active)
2,COc1ccc(/C=C/C(=O)c2ccc(B(O)O)cc2)cc1O,93.9% (inactive)
3,COc1ccc(/C=C/C(=O)c2cc(OC)c(OC)c(OC)c2)cc1OCc1cn(Cc2ccc(F)cc2)nn1,57.9% (inactive)
4,CC(C)(C)OC(=O)N[C@@H](Cc1ccccc1)C(=O)N(Cc1ccccc1)C1(C(=O)NCc2ccccc2)CCN(Cc2ccccc2)CC1,40.8% (inactive)
5,COC(=O)c1cc(-c2cccs2)c(C#N)c(N)c1C#N,107% (inactive)
6,CCN(CC)P(=O)(N(CC)CC)N(CCCSC/C=C(\C)CC/C=C(\C)CCC=C(C)C)CCCN1CCN(C)CC1,119% (inactive)
7,O=C(O)c1cccc([N+](=O)[O-])c1/C=C/c1ccccc1,110% (inactive)
8,Cc1ccc(C(=O)c2sc3nc4c(cc3c2N)CCCC4)c(C)c1,46.4% (inactive)
9,COc1cc(/C=C\c2cc(OC)c(OC)c(OC)c2)cc(N/C=C\C(=O)c2c[nH]c3ccccc23)c1OC,-100% (active)
10,COc1cc(C(=O)/C=C/c2cc(C(=O)c3cc(OC)c(OC)c(OC)c3)ccc2OC)ccc1N,-88.5% (active)
11,CC(C)C[C@H](NC(=O)[C@@H](Cc1ccccc1)n1ccc(Nc2ccccc2)cc1=O)B(O)O,20.9% (inactive)
12,COc1ccc(Cn2c(SC)nc(=O)n(Cc3ccc(Cl)cc3)c2=O)cc1,96.3% (inactive)
13,COc1ccc(Cn2cc(COc3cc(/C=C/C(=O)c4cc(OC)c(OC)c(OC)c4)ccc3OC)nn2)cc1,64.6% (inactive)
14,O=c1oc2cc(OS(=O)(=O)c3ccccc3)c(Cl)cc2c2c1CCCCCC2,88.2% (inactive)
15,COc1ccc(-c2nc(-c3nc4ccc(F)cc4[nH]3)cc3c2[nH]c2ccccc23)cc1,32.1% (inactive)
16,COc1ccc(C2CC(=O)Nc3c2c(C)nn3-c2nc3ccccc3[nH]2)cc1OC (centres undefined),85.2% (inactive)
17,COc1ccc(NC(=O)CSc2nc3ccccc3c(=O)n2-c2ccccc2C(F)(F)F)c(OC)c1OC,99.2% (inactive)
18,COc1ccc(C(=O)/C=C/c2cc(C(=O)c3cc(OC)c(OC)c(OC)c3)ccc2OC)cc1,41% (inactive)
19,COc1ccc(C(=O)/C=C/c2ccc(/C=C/c3cc(OC)c(OC)c(OC)c3)cc2)cc1,68.1% (inactive)

# — PubChem BioAssay (NCI)
